Source: PubChem BioAssay
This is a sample that favours compounds with a hit; in the whole collection about 19% have one here.
HT1080NT lethal – qHTS for induction of synthetic lethality in tumor cells producing 2HG: qHTS for the HT-1080-NT fibrosarcoma cell line. HT-1080-NT fibrosarcoma viability, CellTiter-Glo ATP luminescence, 48 h. Potency, µM (highest dose often 46.1 µM), inactives show at the highest dose activity, negative = less viability, actives largely listed as cytotoxic. AID 686970, 2013. 360,000 compounds, 1.6% hits;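 further: NT is the 2HG producing partner of a matched IDH1 knockdown line; potency means the concentration at half of the fitted maximal effect; 0% = DMSO-treated cells and -100% = media-only wells without cells; nearly all actives have a fitted effect of over 55% in size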
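Luminescent CellTiter-Glo readout after 48 hours of compound exposure at 37 degrees C defined viability of HT-1080-NT cells. Activity was normalized to DMSO wells and cell-free media wells; concentration-response curves were fitted and assigned curve classes.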
DT40 TDP1 CPT – qHTS for Inhibitors of human tyrosyl-DNA phosphodiesterase 1 (TDP1): qHTS in cells in presence of CPT; chicken DT40 Tdp1-/-;hTDP1 cells + 20 nM CPT, ATP luminescence, 48 h; Potency, µM (doses to about 46.2 µM), without a hit: at the highest dose activity change, negative = growth inhibition, most hits filed as inhibitors; 420,000 compounds, 12% hits; further: potency means the concentration at half of the fitted maximal effect; nearly all actives have a fitted effect of over 55% in size
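Chicken DT40 Tdp1-/- cells complemented with human TDP1, 400 cells/well, exposed to compounds plus 20 nM camptothecin for at least 48 h at 37 C; viability read as ATP content by CellTiter-Glo luminescence.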
IL1B secr inh – qHTS for Inhibitors of Inflammasome Signaling: IL-1-beta AlphaLISA Primary Screen; THP-1 LPS/ATP IL-1B secretion, AlphaLISA, 16 h; hits give low values; activity change, % at 57.5 µM; 360,000 compounds, 4.7% hits; in the data active means activity change below about -50%; inconclusive means mostly about -30% to -49%
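THP-1 cells pretreated 1 hr with compounds (up to 57.5 uM final), then stimulated with LPS (250 ng/mL final) plus ATP (1.25 mM final); secreted IL-1B measured by AlphaLISA after 16 hr, decreased signal indicating inhibition.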
ELG1 repair inh – qHTS screen for small molecules that inhibit ELG1-dependent DNA repair in human embryonic kidney (HEK293T) cells expressing luciferase-tagged ELG1; HEK293T ELG1-luciferase reporter, luminescence, 16 h; DNA damage induced by 5-fluorouridine; Potency, µM (top dose mostly 46.1 µM), for the others: at the top dose activity change, negative = inhibition, usual class: inhibitors; 330,000 compounds, 2.3% hits; further: potency means the concentration at half of the fitted maximal effect; nearly all actives have a fitted effect of over 55% in size
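5-Fluorouridine DNA damage + compound/DMSO, 2,000 cells/well, 16 h, 37 °C/5% CO2. ONE-Glo, 30 min RT, luminescence. Readout = decrease in reporter signal.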
DT40 TDP1 no CPT – qHTS for Inhibitors of human tyrosyl-DNA phosphodiesterase 1 (TDP1): qHTS in cells in absence of CPT; Potency, µM (series often up to 46.2 µM), inactives show at the top dose activity change, negative = growth inhibition, actives largely listed as inhibitors; DT40 Tdp1-/- hTDP1 cells, no CPT, ATP luminescence, 48 h; AID 686978, 2013; 420,000 compounds, 15% hits; further: potency means the concentration at half of the fitted maximal effect; nearly all actives have a fitted effect of over 55% in size
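Camptothecin absent (DMSO only). Human TDP1-complemented DT40 knockout cells, 400 cells/well, 37 °C for minimum 48 hr; ATP measured via CellTiter-Glo, 30 min dark incubation, luminescence.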
HT1080 IDH1KD tx – qHTS for induction of synthetic lethality in tumor cells producing 2HG: qHTS for the HT-1080-IDH1KD cell line. 360,000 compounds, 2% hits. HT-1080 IDH1 knockdown viability, ATP luminescence, 48 h. Potency, µM (series often up to 46.1 µM), for the others: at the top dose activity, negative = toxicity, hits mostly cytotoxic;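 further: potency means the concentration at half of the fitted maximal effect; 0% = DMSO wells and -100% = cell-free medium wells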
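% activity derives from luminescence (CellTiter-Glo), normalised to DMSO and no-cell wells. HT-1080-IDH1KD cells, 750/well, had 48 h compound exposure at 37 °C.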
An asterisk follows results filed as active; i = inactive; ? = inconclusive; . = not tested or not shown; [ ] = dose if it differs, or a comment. Unless noted, the call rests on the fitted dose curve; in most records, active means well fitted curve in the direction sought with a large enough effect; inconclusive means small, poorly fitted or top-dose-only effect, or another doubt; inactive means no such curve, though single readings can be large; an effect the other way counts as inactive or inconclusive. Unless noted, on the % scale 0 is the no-effect control and ±100 the full control effect.

SMILES	HT1080NT lethal	DT40 TDP1 CPT	IL1B secr inh	ELG1 repair inh	DT40 TDP1 no CPT	HT1080 IDH1KD tx
CC(=O)N1c2ccc(S(=O)(=O)NCC3CCC(C(=O)Nc4ccccc4C)CC3)cc2CC1C (configuration not stated)	.	25.9µM*	.	.	20.6µM*	.
CCOc1ccc(NC(=O)c2ccco2)cc1	7.5%	-23.1%	-21.2	?	-27.5%	6.4%
Cc1ccccc1OCCn1cc(C(=O)c2ccco2)c2ccccc21	.	?	.	.	23.1µM*	.
COc1cc(Cl)c(CN2CCC(CO)(CCOc3ccccc3)CC2)cc1OC	-6.3%	?	?	-4.9%	?	-8.3%
COc1cccc(NC(=O)N2CCC(CN3CCOCC3)CC2)c1	.	2.5%	.	.	-5.2%	.
Cc1ccccc1Cn1c2ccccc2c2cnn(CC(=O)NCCc3ccc(Cl)cc3)c(=O)c21	.	?	.	.	18.4µM*	.
OC(CN1CCCCC1)Cn1c2ccccc2c2ccccc21 (configuration not stated)	-9.5%	-13.1%	?	-14.5%	-13.9%	1.4%
Cc1ccc(N(C(=O)c2snc(C(N)=O)c2N)C(C(=O)NCc2ccccc2)c2ccncc2)c(C)c1 (configuration not stated)	-28.8%	?	-51.0*	-7.0%	?	-21.1%
Cc1cccc(C)c1-n1nnnc1C(c1cc2ccccc2o1)N1CCN(C/C=C/c2ccccc2)CC1 (configuration not stated)	?	18.4µM*	-11.2	.	23.1µM*	?
O=C(NCCO)Nc1ccc2nc(-c3ccco3)c(-c3ccco3)nc2c1	.	.	.	4.6%	.	.
O=C(COc1ccc(Br)cc1)Nc1ccc(Cc2ccncc2)cc1	19.8%	2.2%	-11.3	-12.4%	0.9%	5.7%
COc1ccc(NC(=O)c2oc3ccccc3c2NC(=O)Cc2coc3cc(C)ccc23)cc1	.	?	.	.	11.6µM*	.
O=C(Nc1cccc(S(=O)(=O)Nc2ccc(SC(F)F)cc2)c1)C1CCC1	14.6µM*	?	-0.9	-29.9%	?	-16.2%
Cc1cc(Sc2nnc(N)s2)c2ccccc2n1	?	1.84µM*	-112.6*	0.0%	2.91µM*	?
COc1ccc(Cl)cc1NS(=O)(=O)c1cccc(C(=O)NC2CC2)c1	-4.2%	-9.9%	-6.2	0.0%	-28.6%	-4.0%
COc1ccc([N+](=O)[O-])cc1NC(=O)C(C)OC(=O)/C=C/c1ccco1 (configuration not stated)	-4.1%	-13.0%	0.0	-21.7%	?	-5.1%
Cc1ccc(S(=O)(=O)N2CCc3ccccc3CC2)cc1	-10.1%	-5.5%	-85.4*	.	?	0.1%
COc1ccc(-c2cn3cc(C)ccc3n2)cc1OC	-9.3%	0.2%	-13.8	?	?	-8.6%
CCN(CC)CCCN(Cc1cc2ccc(C)c(C)c2[nH]c1=O)C(=O)NC1CCCCC1	-89.9%	?	-51.6*	-1.8%	?	-109.7%
N#C/C(=C\c1cc(Br)ccc1F)C(=O)NC1CC1	7.4%	13µM*	-2.1	?	?	8.8%
O=C(/C=C/c1cn(CC(O)CN2CCCCC2)c2ccccc12)c1ccccc1 (configuration not stated)	?	?	-86.7*	-13.6%	?	16.4µM*
Cc1cc(Nc2ccc(Cl)cc2C)nc(-n2nc(C)cc2C)n1	.	5.17µM*	.	.	1.64µM*	.
CCC(=O)N(C)C[C@H]1Oc2cc(-c3ccccc3F)ccc2S(=O)(=O)N([C@H](C)CO)C[C@H]1C	1.6%	?	-17.9	.	?	2.0%
CC(=O)c1ccc(OCC(=O)N2CCCCC2)cc1	.	2.9%	.	.	4.7%	.
O=C(Nc1nc(-c2ccc(Cl)s2)cs1)c1ccco1	-3.5%	?	-84.1*	?	?	-8.1%
SMILES	HT1080NT lethal	DT40 TDP1 CPT	IL1B secr inh	ELG1 repair inh	DT40 TDP1 no CPT	HT1080 IDH1KD tx
Cc1c(C(=O)NCc2ccccc2)sc2nc3n(c(=O)c12)CCC3	.	-27.2%	.	.	-8.5%	.
COc1ccc(NC(=O)Cn2nnc(C(=O)NCc3ccc4c(c3)OCO4)c2N)c(OC)c1	?	?	7.3	7.5%	?	?
Cc1c(F)cccc1NS(=O)(=O)c1ccc2c(c1)c(=O)n(C)c(=O)n2C	?	?	-15.8	?	14.6µM*	?
CCOC(=O)C1=C(c2ccccc2)NC(N)=NC1c1ccc(OCc2ccc(C(=O)OC)cc2)cc1 (configuration not stated)	23.1µM*	?	-66.6*	14.8%	13µM*	20.6µM*
COc1ccc(N(CC(=O)NCc2ccc3c(c2)OCO3)S(=O)(=O)c2ccccc2[N+](=O)[O-])c(OC)c1	-4.5%	25.9µM*	-15.6	7.2%	?	-7.3%
CCCNC(=O)C1CCC(CNS(=O)(=O)c2ccc3c(c2)CC(C)N3C(C)=O)CC1 (configuration not stated)	-4.5%	?	0.0	?	?	-3.1%
COc1ccc(C(=O)OCC(=O)NC(=O)NC2CCCC2)c(O)c1	7.2%	7.5%	-5.4	4.1%	-7.8%	3.7%
C=CCN(CC=C)S(=O)(=O)c1ccc2nc(NC(=O)C(C)C)sc2c1	3.66µM*	5.8µM*	28.2	?	2.59µM*	7.31µM*
O=C(/C=C/c1ccccc1Cl)N(c1ccccn1)C1CCCCC1	?	?	0.0	?	16.4µM*	26.6%
COc1ccc(NC(=S)NC(=O)C2CCCCC2)cc1	8.0%	6.4%	-4.1	?	10.6%	12.7%
COc1ccc(-n2cc(C(=O)N(C)c3cc(C)ccc3OC)c3ccccc3c2=O)cc1	.	?	.	.	20.6µM*	.
Nn1c(SCc2ccc(F)cc2)nnc1-c1ccncc1	-7.0%	13.0%	-11.2	?	-0.8%	-16.1%
O=C1NC[C@@H](CCCCN2C[C@H](Cc3ccc(O)cc3)N(CCc3ccc(O)cc3)C(=O)C2=O)N(CCc2ccccc2)C1=O	10.5%	-18.7%	3.5	.	-27.3%	20.0%
